Most compounds without a hit are left out; they make up all but 11% or so of the library.
HP1b binding inh: HTS for Inhibitors of HP1-beta Chromodomain Interactions with Methylated Histone Tails. AlphaScreen HP1-beta / biotin-H3K9me3 peptide binding. Potency, µM (top dose mostly 114 µM), for inactives: top-dose activity change, negative = inhibition, usual class: inhibitors. 0.56% of 390,000 active. AID 540317, 2011; further: nearly all actives have a fitted effect of over 70% in size
Target sequence (P83916 whole entry, looked up): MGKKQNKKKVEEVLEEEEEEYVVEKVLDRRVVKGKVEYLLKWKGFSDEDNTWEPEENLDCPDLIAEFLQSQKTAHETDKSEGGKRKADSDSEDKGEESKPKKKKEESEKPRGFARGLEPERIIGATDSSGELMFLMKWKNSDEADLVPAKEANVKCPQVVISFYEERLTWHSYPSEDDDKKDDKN
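HP1-beta protein (50 nM final) preincubated 30 min at room temperature with biotinylated H3(1-18)K9me3 peptide (50 nM) in PBS pH 7.4, 0.01% Tween-20, then compound added for 30 min. AlphaScreen streptavidin donor/nickel chelate acceptor beads (10 ug/mL final), 30 min dark, luminescence read.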
BAZ2B block: qHTS Assay for Inhibitors of BAZ2B. Bromodomain adjacent to zinc finger domain protein 2B (Homo sapiens), Q9UIF8. AlphaScreen BAZ2B-H3K14Ac peptide displacement. Potency, µM (series often up to 114 µM), for inactives: at the highest dose activity change, negative = inhibition, most hits filed as inhibitors. 4.4% of 360,000 active. AID 504333, 2011; further: on the % scale 0 is the no-effect control and ±100 the full control effect; nearly all actives have a fitted effect of over 60% in size
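BAZ2B 50 nM plus b-H3(5-23)K14Ac 50 nM, PBS pH 7.4/0.01% Tween-20, 30 min RT; compound added (max 110 uM), 30 min RT; streptavidin donor/Ni-chelate acceptor beads 10 ug/mL final, 20 min dark; AlphaScreen read.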
G9a block: qHTS Assay for Inhibitors of Histone Lysine Methyltransferase G9a | G9a H3K9 monomethylation, AlphaScreen, 2 h | Potency, µM (top dose mostly 102 µM), inactives show at the highest dose activity, negative = inhibition, usual class: inhibitors | 8.8% of 350,000 active | AID 504332, 2011; further: on the % scale 0 is the no-effect control and ±100 the full control effect; nearly all actives have a fitted effect of over 75% in size
Target sequence (Q96KQ7 913-1193 limits assumed): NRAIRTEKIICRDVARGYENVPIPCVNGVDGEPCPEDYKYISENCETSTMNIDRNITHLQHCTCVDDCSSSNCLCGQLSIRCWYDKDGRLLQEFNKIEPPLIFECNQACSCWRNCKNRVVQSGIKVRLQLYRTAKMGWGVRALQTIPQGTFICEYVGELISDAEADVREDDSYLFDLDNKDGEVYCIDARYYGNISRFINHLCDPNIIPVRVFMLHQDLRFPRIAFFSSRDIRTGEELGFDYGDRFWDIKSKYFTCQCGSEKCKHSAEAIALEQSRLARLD
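G9a (20 nM) was preincubated 15 min with compound, then reacted 2 h at room temperature with 500 nM biotin-H3K9 peptide and 20 µM SAM. Monomethyl-H3K9 detected by AlphaScreen using anti-H3K9me1 antibody.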
JMJD2A Tudor: qHTS Assay for Inhibitors of JMJD2A-Tudor Domain; Lysine-specific demethylase 4A (Homo sapiens), O75164; AlphaScreen JMJD2A-Tudor / H3K4me3 peptide binding; Potency, µM (series often up to 114 µM), without a hit: at the highest dose activity change, negative = inhibition, usual class: inhibitors; 4.4% of 390,000 active; AID 504339, 2011; further: on the % scale 0 is the no-effect control and ±100 the full control effect; nearly all actives have a fitted effect of over 50% in size
L3MBTL1 block: qHTS Assay for the Inhibitors of L3MBTL1; Lethal(3)malignant brain tumor-like protein 1 (Homo sapiens), Q9Y468; AlphaScreen L3MBTL1–H3K9me1 peptide binding; Potency, µM (doses to about 57.1 µM), inactives show top-dose activity, negative = inhibition, most hits filed as inhibitors; 0.66% of 230,000 active; further: on the % scale 0 is the no-effect control and ±100 the full control effect; nearly all actives have a fitted effect of over 60% in size
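Read-out is AlphaScreen signal from streptavidin donor and nickel chelate acceptor beads (10 ug/mL final each) bridging L3MBTL1 (50 nM) and biotinylated K9-monomethylated H3(1-15) peptide (75 nM), after 30 min compound exposure at room temperature.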
Starred values were filed as active, the others as inactive; ? = inconclusive; . = no result given; ! = not active in a repeat; [ ] = another dose, or the depositor's remark. The call rests on the fitted dose curve; in most records, active means well fitted inhibition curve with a large enough effect; inconclusive means small, poorly fitted or top-dose-only effect; inactive means no such curve, though single readings can be large or run the other way. Potency means the concentration at half of the fitted maximal effect.

SMILES | HP1b binding inh | BAZ2B block | G9a block | JMJD2A Tudor | L3MBTL1 block
CO[C@H]1C[C@@H]2CC[C@@H](C)[C@@](O)(O2)C(=O)C(=O)N2CCCC[C@H]2C(=O)O[C@H]([C@H](C)C[C@@H]2CC[C@@H](O)[C@H](OC)C2)CC(=O)[C@H](C)/C=C(/C)[C@@H](O)[C@@H](OC)C(=O)[C@H](C)C[C@H](C)C=C/C=C\C=C/1C | 15.5% | . | . | -35.5% | .
COCC1CCN(Cc2cn(Cc3ccccc3)nc2-c2cc3ccccc3o2)CC1 | 37.6% | 56.2µM* | -0.3% | -19.2% | ?
O=C(c1ccc(Cn2c(=S)[nH]c3ccc(N4CCOCC4)cc3c2=O)cc1)N1CCC(N2CCCCC2)CC1 | 12.5% | -36.6% | 39.8µM* | -21.0% | -12.1%
COCCn1c(SCC(=O)Nc2cccc(S(N)(=O)=O)c2)nc2cc(Cl)ccc2c1=O | -16.8% | -3.4% | 2.9% | 20µM* | 9.2%
Cc1cc(O)c(N=Cc2cc3c(cc2[N+](=O)[O-])OCO3)cc1C | -38.9% | . | . | 3.55µM* | .
CCSc1nc(-c2ccco2)ccc1C#N | 35.3% | 0.7% | ? | ? | .
Cn1cnc([N+](=O)[O-])c1Nc1ccc(O)cc1 | 12.0% | -16.6% | 25.1µM* | -14.2% | -5.9%
CC(=O)c1ccc(NC(=O)CCc2c(C)nn(-c3ccc4nnc(C)n4n3)c2C)cc1 | 16.7%[57 µM] | -8.3% | 16.7%[59 µM] | -11.0% | .
Cc1ccc(CNC(=O)C2CCN(S(=O)(=O)c3cc(-c4noc(C)n4)ccc3C)CC2)cc1 | 31.7% | 2.6% | 4.3%[59 µM] | -4.3% | .
CC(C)N(Cc1cn[nH]c1-c1ccc(-c2ccccc2)cc1)Cc1nccn1C | ? | 56.2µM* | ? | 56.2µM* | -9.1%
CN(C)CCNS(=O)(=O)c1ccc(N2CCc3ccccc32)c([N+](=O)[O-])c1 | ? | ? | 50.1µM* | ? | .
CCCCCCCCCCCCCCCCCCCCCC(=O)Nc1ccn([C@@H]2O[C@H](CO)[C@@H](O)[C@@H]2O)c(=O)n1 | . | . | -0.5%[12.7 µM] | . | .
CCc1ccc(C(c2ccccc2)c2c[nH]c3ccc(C)cc23)s1 (centres undefined) | ? | ? | ? | 56.2µM* | .
Cc1ccnc(Nc2nc(-c3ccccc3)cs2)c1 | 67.1% | -19.0% | -2.4% | -9.3% | 1.1%
Cc1[nH]c2ccccc2c1CCN(Cc1cccnc1)C(=S)Nc1ccc(F)cc1 | -7.5% | . | ? | ? | .
Cc1cc(N(CCO)CCO)ccc1C(c1ccc(N(CCO)CCO)cc1C)c1ccccc1Cl | ? | 44.7µM* | 7.94µM* | 28.2µM* | -23.9%
CCN(CC)S(=O)(=O)c1ccc(Oc2ccccc2)c(N)c1 | 46.9% | . | 4.6% | -0.7% | 3.7%
COc1cc(/C=N/Nc2ccccc2[N+](=O)[O-])cc(OC)c1O | -10.2% | ? | 7.08µM* | -24.7% | ?
O=C(COC(=O)c1cccnc1Cl)Nc1ccc(N2CCCCC2)cc1 | -6.7% | -38.9% | -8.9%[2.33 µM] | ? | -4.1%
O=C1CCCN1CCC1CCN(C2CC(=O)N(Cc3ccc(N4CCCC4=O)cc3)C2=O)CC1 (centres undefined) | 37.6% | -4.6% | ? | -4.9% | 22.5%[11.4 µM]
O=C(NCc1ccccn1)c1c(Cl)cccc1Cl | 55.7% | -0.2% | -0.7% | 21.2% | 2.7%
COc1ccc(C(=O)Nc2cccc(OC(=O)c3ccco3)c2)cc1 | -9.6% | 13.2% | 50.1µM* | -13.8% | .
COc1ccccc1NS(=O)(=O)c1cccc(C(=O)NCC2(N3CCCCC3)CCCCC2)c1 | 20.9% | . | . | -10.1% | .
CC(C)(C)c1ccc(OCCNC(=O)c2ncn[nH]2)cc1 | 34.2% | 11.2µM* | -5.0% | 4.6% | .
C=CCc1cccc2cc(C(=O)Nc3ccc(S(=O)(=O)Nc4nnc(CC)s4)cc3)c(=O)oc12 | 28.2µM* | 22.4µM* | ? | 28.2µM* | 4.7%
SMILES | HP1b binding inh | BAZ2B block | G9a block | JMJD2A Tudor | L3MBTL1 block
Cc1[nH]c(=S)c(C#N)c(C)c1Cc1ccccc1 | 12.5% | -10.6% | ? | ? | -3.3%
CCN(CC)S(=O)(=O)c1ccc(N2CCCC2)c(NC(=O)c2ccncc2)c1 | 48.7% | -1.2% | 31.6µM* | -20.1% | 0.6%
Cc1ccc([N+](=O)[O-])cc1NC(=O)/C=C/C(=O)O | 26.7% | 79.4µM* | -9.0%[12.7 µM] | -15.7% | 10.8%
COc1ccc(-n2cnc3cc(NCc4cccs4)ccc32)cc1 | 39.8µM* | 17.8µM* | ? | -15.1%[11.4 µM] | ?
O=C(NNC1=C(C(=O)C(F)(F)F)CCC1)c1cccc(O)c1 | 16.3% | 0.3% | 1.1%[59 µM] | -19.8% | -5.1%
C=CCN=C1N[C@@H](c2cccc(C(F)(F)F)c2)C(C(=O)OC)=C(C)N1CC | 32.1% | ? | 28.2µM*! | ? | 12.4%
CCc1nc(Nc2cccc(F)c2)c2oc3ccccc3c2n1 | 10.4% | ? | 44.7µM* | -9.6% | .
COCCSc1nc2c([nH]c3ccccc32)c(=O)n1-c1ccc(OC)c(OC)c1 | 47.7%[57 µM] | 33.5% | 0.5%[59 µM] | -4.5% | .
C=CCn1c(SCc2nc3ccccc3[nH]2)nnc1-c1ccncc1 | 22.0% | 2.4% | -3.5%[59 µM] | -9.0% | 1.2%
O=C(Oc1c(Cl)cc(Cl)c2cccnc12)c1ccco1 | 23.4% | ? | ? | 89.1µM* | .
Cc1ccc(/C=N/n2cnnc2)s1 | 17.4% | 3.2% | 22.2% | 16.8% | 6.9%
COc1ccc(C(C)=O)cc1COC(=O)CSCC(=O)Nc1ccc(C)cc1 | 26.2% | 79.4µM* | 1.4%[0.501 µM] | -7.5% | 3.4%
COc1cccc(N2CCN(C(=O)Cn3nc(C)n4c(cc5c(OC)cccc54)c3=O)CC2)c1 | 20.4% | -1.2% | 5.9%[59 µM] | -7.3% | .
CCOc1ccccc1NC1=C(Cl)C(=O)N(Cc2ccccc2)C1=O | -31.6% | ? | 4.6%[12.7 µM] | -15.3%[11.4 µM] | .
Cc1cccc(C2NC(=O)c3c(sc(C)c3C)N2)c1O (centres undefined) | 16.0% | -10.0% | 3.8%[12.7 µM] | -14.5% | -13.6%
Cc1ccc(OCCCCNC2CCCC(C)C2C)c(C)c1 (centres undefined) | ? | 22.4µM* | 12.6µM* | 20µM* | -5.6%
O=C(Nc1ccccc1C(=O)Nc1ccccc1C(=O)O)c1ccccc1 | 18.2% | -24.6% | -1.9% | -7.7% | .
